# In all, about 150,000 compounds went through this assay and about 540 (0.36%) showed an effect of 50% or more. The entries come from a sample that favours strong results as a whole.
# Test system: Plasmodium falciparum
# Assay: Primary screen in NF54 nanoGlo assay, in single point, at 2uM, 72h; a lower Z score goes with more inhibition
# Assay type: functional, Erythrocyte
# Conditions: timepoint 72 hour
Structure (SMILES),% Inhibition,Z score
Cc1ccccc1-n1c(=O)n(C2CCCCC2)c(=O)c2c1ncn2Cc1ccccc1,-1%,0.09
CC(NCCn1cccn1)C(=O)N1c2ccccc2CC1C (centres undefined),62%,1.55
Cc1c(Cl)cccc1NC(=O)c1sccc1S(=O)(=O)N1CCc2ccccc2C1,1%,-0.1
CCc1nc2cc(N3CCC(C(=O)Nc4ccc5c(c4)OCO5)CC3)cnc2nc1CC,73%,-0.75
CC1CN(C(=O)Cc2csc(-c3cccnc3)n2)CC(C)O1 (centres undefined),-15%,2
Cc1cccc([C@@H](NC(=O)Nc2ncco2)C(F)(F)F)c1,54%,1.59
NC1CC(c2cc(NCc3cccnc3)nc(C3CC3)n2)C1 (centres undefined),15%,-2.04
CCCN1CCC(NCc2ccc(-c3cccc(Cl)c3Cl)o2)CC1,55%,-11.87
O=C1C2C3C=CC(C3=C3CCCCC3)C2C(=O)N1c1cccc(Cl)c1 (centres undefined),51%,-1.24
Cc1ccc(-n2nc(C)cc2NS(=O)(=O)c2c(C)nn(C(C)C)c2C)nn1,-9%,1.42
COc1c2c(cc3c1[C@@H](C#CCOc1ccccc1)[N+](C)(C)CC3)OCO2,64%,-13.6
Cc1oc(-c2ccn[nH]2)cc1S(=O)(=O)Nc1ccc(F)c(Cl)c1,37%,-0.01
CC(C)(C)OC(=O)N[C@@H]1CCCN(Cc2nc(-c3ccco3)no2)C1,-11%,1.1
O=C(Nc1ccccc1F)C1CCN(c2cc(C3CC3)ncn2)CC1,-16%,3.11
c1nc(CCNC[C@@H]2CCCN3CCCC[C@H]23)c[nH]1,-15%,2.93
COCCN1CCC[C@@]2(CCN(Cc3cnn(-c4ccc(Cl)cc4)c3)C2)C1,-9%,1.21
COc1ccc(C(=O)c2oc3ccccc3c2NC(=O)c2csnn2)cc1Cl,-18%,1.56
CCS(=O)(=O)C1CCN(Cc2cn(-c3ccc(F)c(Cl)c3)nn2)CC1,8%,-0.85
O=C(NC[C@H]1CCCN1c1ccccc1)c1ccccc1Br,-13%,2.53
C[C@H]1CN2C=NC(N3CCN(C(=O)c4ccccc4)CC3)=CC2=N1,-3%,0.63
O=c1[nH]c(=O)n(CCS(=O)(=O)c2ccccc2)cc1Cl,-11%,1.09

Structure (SMILES),% Inhibition,Z score
COc1cccc(Cn2c(=O)c3sccc3n(CC(=O)Nc3ccc(N(C)C)cc3)c2=O)c1,37%,-1.71
Cc1nn(-c2ccc(Br)cc2)c(NC(=O)N(C)[C@@H](C)c2ccccc2F)c1C,2%,-0.23
Cc1nn(-c2nc3ccccc3[nH]2)c2c1[C@@H](c1ccc(Cl)c(Cl)c1)CC(=O)N2,14%,-1.74
Cc1nn2c(-c3ccc(-c4ccccc4)cc3)ccnc2c1Cl,-12%,1.64
COC1CCCCC1NC(=O)Nc1cccc(-c2ncc(C)o2)c1 (centres undefined),-3%,0.66
CC(NCC(C)N1CCOCC1C)c1cnn(C(C)C)c1 (centres undefined),1%,-0.14
Cc1noc(C)c1CN1C(=O)NC2(CCCCC2)C1=O,-2%,0.32
Cn1nc(-c2nc(-c3cccc(F)c3)no2)c2c1CCN(C(=O)c1ccccn1)C2,12%,-1.38
COc1cc(Cl)c(CNC(C)(C)CO)cc1OC,4%,-0.67
Cc1nn(C)c(Cl)c1NC(=O)OCc1ccc(F)cc1,54%,-1.24
CCn1ccc(C(=O)N2CCCN(Cc3c(C)noc3C)CC2)n1,-3%,0.35
CCc1onc(C)c1NCc1cnc(C(C)(C)C)s1,34%,0.74
COc1ccc(-c2cn3c(n2)CCC3)cc1,-5%,0.43
CC(=O)Nc1ccc(C)cc1S(=O)(=O)N1CC=C(c2c(C)n(Cc3ccccc3C)c3ccccc23)CC1,92%,-8.31
O=C(C[C@H](n1cccn1)C(F)(F)F)N1CCN(C2CC2)c2ccc(Cl)cc21,-2%,0.26
C[C@@H](C(=O)Nc1c(F)cccc1F)N1CCC(NS(=O)(=O)c2cccs2)CC1,-7%,0.81
O=c1[nH]nc(Cn2ccnc2)n1Cc1ccc(Cl)cc1Cl,0%,-0.08
O=C(Cn1nnc2ccccc21)c1ccccc1,-12%,1.78
CCc1cnc(Cn2nc(-c3ccccc3)cc(C(F)(F)F)c2=O)o1,-6%,0.55
CC1(C)C(CNC(=O)CCn2cc(C(N)=O)c(=O)[nH]c2=O)C1(C)C,19%,-2.23
O=C(CN1C=CCC=C1c1nc(-c2ccc(Br)cc2)cs1)c1ccccc1,65%,-4.25

# Reference: ChEMBL document CHEMBL4888484, “Replenishing the malaria drug discovery pipeline: Screening and hit evaluation of the MMV Hit Generation Library 1 (HGL1) against asexual blood stage Plasmodium falciparum ,using a nano luciferase reporter read-out” (2022)
